# SRC2 inh = inhibits human steroid receptor coactivator 2. Q15596. HEK293 GAL4-SRC2 luciferase reporter, luminescence. inhibition, % at 9 µM. 370,000 compounds, 0.17% hits;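 active = inhibition above the mean inhibition of all tested compounds plus 3 SD, set per campaign, cut at about 52% in these data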;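 note: 0% = DMSO treated cells and 100% = cells given Gossypol at 36 µM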
# NR2F2 inh = inhibitors of human COUP-TFII (NR2F2); P24468; HEK293T NGFI-A luciferase reporter, luminescence; inhibition, % at 8.6 µM; 370,000 compounds, 0.7% hits; AID 686940;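 active = inhibition above a per-plate cutoff, mean inhibition of test wells between control levels plus 3 SD, cut at about 38% in these data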;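 note: cells cotransfected with COUP-TFII expression vector driving the NGFI-A reporter; 0% = median of COUP-TF2 test wells and 100% = reporter-only cells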
# SRC1 inh = inhibits human SRC1 coactivator | Q15788 | HEK293 GAL4-SRC1 luciferase reporter, luminescence | inhibition, % at 3.6 µM | 360,000 compounds, 0.12% hits;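 active = inhibition above the campaign mean plus 3 SD, with each screening campaign given its own cutoff, cut at about 60% in these data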;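 note: 0% = DMSO treated cells and 100% = gossypol at 36 µM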
# NR5A2 inv ag = NR5A2 inverse agonism in reporter assay | O00482 | inhibition, % at 3.6 µM | 360,000 compounds, 0.13% hits | HEK293T StAR-luciferase reporter, LRH-1 transfected, 24 h;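 active = inhibition above the mean inhibition of all tested compounds plus 3 SD, cut at about 73% in these data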;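 note: 0% = DMSO wells and 100% = reporter-only cells lacking LRH-1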
# SRC3 inh = human NCOA3 inhibition; Q9Y6Q9; HEK293 GAL4-SRC3 luciferase reporter, luminescence; inhibition, % at 3.6 µM; 360,000 compounds, 0.17% hits;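 active = inhibition above a per-campaign cutoff, the mean of all compounds plus 3 SD, cut at about 60% in these data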;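 note: 0% = DMSO-treated cells and 100% = gossypol-treated cells at 36 µM; higher means less SRC3-driven luciferase light from the GAL4 reporter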
# Gli-Sufu block = antagonists of Gli-Sufu signaling; AID 588413; Sufu-KO-LIGHT fibroblasts, Gli luciferase reporter luminescence; 340,000 compounds, 0.74% hits; inhibition, % at 5 µM;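 active = inhibition above about 55%, limit read from the data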;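 note: 0% = DMSO-treated cells and 100% = wells with medium but no cells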
# Gal4-VP16 ctr = inhibits VP16 reporter, flagging COUP-TFII antagonist hits. inhibition, % at 8.5 µM. AID 687007. 2,500 compounds, 25% hits. HEK293 Gal4-VP16 luciferase reporter, luminescence. shares compounds with NR2F2 inh; in the data active = inhibition above about 13%
# COUP-TFII conf = confirmation of human COUP-TFII (NR2F2) inhibitors; shares compounds with NR2F2 inh; HEK293 NGFI-A luciferase reporter, luminescence; inhibition, % at 8.5 µM; 2,500 compounds, 45% hits; AID 687008;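 active = mean inhibition over three repeats above a set limit taken from the earlier primary screen, cut at about 38% in these data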;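 note: 100% = cells given the luciferase reporter alone without the COUP-TF2 vector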
# The depositor's hits bear a star; nt = no result given. Only some compounds are listed: those with a hit (about 1.3% of all), similar ones and a draw of the others.
SMILES,SRC2 inh,NR2F2 inh,SRC1 inh,NR5A2 inv ag,SRC3 inh,Gli-Sufu block,Gal4-VP16 ctr,COUP-TFII conf
O=C1C(Cc2ccc(Br)cc2)SC(=Nc2ccccc2)N1c1ccccc1 (stereo unspecified),13,14,-32,5,11,-8,nt,nt
CC(C)(C)NC(=O)C(=O)NNC(=O)c1ccccc1,-26,-6,-11,-11,7,12,nt,nt
COc1ccc2c(c1)CNC2CS(=O)(=O)NCCc1ccccc1 (stereo unspecified),0,6,nt,nt,nt,nt,nt,nt
O=C(O)c1cccc(CSc2nnc(COc3ccccc3)o2)c1,45,41*,6,-9,-13,10,35*,18
CCCC1CCC2(CC1)CCC2OC(=S)Nc1cccc(Cl)c1 (stereo unspecified),nt,9,nt,nt,nt,nt,nt,nt
Cc1ccc(-n2c(SCC(=O)N3CCCc4ccccc43)nnc2-c2cccnc2)c(C)c1,9,17,-1,6,9,1,nt,nt
Cc1ccc(-c2nc3ncccn3c2NC(=O)Nc2ccc(F)cc2)cc1,6,-5,nt,nt,nt,nt,nt,nt
Cc1ccc(C(=O)O/N=C(\N)c2ccccn2)cc1,57*,57*,-22,-16,-62,-22,-157,-110
CCCNC(=O)c1ccc(N2CCC3(CC2)CC(c2cccc(Br)c2)=NO3)c([N+](=O)[O-])c1,35,54*,8,12,19,45,1,28
c1ccc(C(Cc2nc(-c3ccncc3)no2)c2ccccc2)cc1,23,56*,-31,40,23,42,4,41*
COc1ccccc1-c1cccc2c3c([nH]c12)[C@@H]1C[C@H]2[C@@H](CN1CC3)[C@H](C)ON2C,1,-4,nt,nt,nt,nt,nt,nt
C=CCOC(=O)C1=C(C)N=c2sc(=C3C(=O)N(CC(=O)O)c4ccccc43)c(=O)n2C1c1ccc(OC)cc1 (stereo unspecified),1,21,nt,nt,nt,nt,nt,nt
Cc1cc(NC(=O)CS(=O)(=O)c2cn(Cc3cccc(Br)c3)c3ccccc23)no1,4,47*,-1,-8,6,nt,-4,0
CN(C)S(=O)(=O)Oc1cccc(C(=O)Nc2ccc(Cl)cc2)c1,-31,45*,-40,-86,-36,-11,-187,-12
CCCCCc1ccc(OCCCC[n+]2cccc(C)c2)c(CCCCC)c1,4,57*,15,58,51,85*,8,28
CCN1C=CC(=C2C(=O)c3ccccc3C2=O)C=C1,65*,70*,20,0,30,59*,31*,37
Cc1cccc(Nc2nc(NCc3ccco3)c3ccccc3n2)c1,35,63*,-8,-5,18,82*,6,48*
CCCCc1ccc(N/C(N)=N/c2nc(C)cc(C)n2)cc1,37,49*,10,16,32,50,29*,56*
C#Cc1ccc(NC(=O)C2(C)CCN2C(=O)Cc2ccc(C(C)(C)C)cc2)cc1 (stereo unspecified),21,61*,10,42,8,nt,3,43*
Cc1cc(/C=C2/SC(=S)N(c3cccc(Cl)c3)C2=O)c(C)n1-c1cccnc1,2,65*,12,36,11,15,-22,64*
O=C1COc2ccc(S(=O)(=O)CCC(=O)N3CCN(c4cccc(Cl)c4)CC3)cc2N1,-2,4,-11,-18,-2,43,nt,nt
COC(=O)CC1=C(c2ccc([N+](=O)[O-])cc2)CCC1=O,4,-2,-39,-6,3,7,nt,nt
O=C(NCc1ccccc1)c1cc(C2CCCN(C(=O)C3CCCCC3)C2)on1 (stereo unspecified),4,101*,-21,-3,-6,nt,-16,-16
COc1cccc(CN(C)C(=O)c2ccc(OCC(=O)Nc3cccc(C(F)(F)F)c3)c(OC)c2)c1,24,77*,28,36,45,11,8,76*

# Screening results: PubChem, several laboratories
